Data as given in PubChem BioAssay AID1159580 (chemical genetic matrix, 2015).
Among all 5,500 compounds or so, about 2,000 (36%) were called active. Not shown: some 18% with an inconclusive outcome. Rule as the data show it: active = normalized growth mostly below about 0.91 (no sharp cut-off); inconclusive = no clear call, values can overlap the other calls; inactive = mostly above about 0.92. The list shows a part of the results.

Test: chemical genetic growth profiling, strain panel (AID 1159580);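 also: tested at 20 µM; growth read once vehicle control cultures reached saturation at 30 °C; 1 = growth at the plate median or of vehicle wells; lower values mean less growth of the strain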
Settings: S. cerevisiae deletion strains, growth OD

Measured: normalized growth

CCCn1c(=O)c2c(ncn2C)n(CCC)c1=O
inactive: locus YAL013W, strain DEP1, active compounds read low 0.983 | locus YCL061C, strain MRC1 (second series), active compounds read low 1 | locus YDR150W, strain NUM1, active compounds read low 1.02 | locus YDR363W, strain ESC2, active compounds read low 0.964 | locus YER002W, strain NOP16, active compounds read low 0.999 | locus YGR078C, strain PAC10, active compounds read low 0.986 | locus YNL128W, strain TEP1, active compounds read low 0.992 | locus YNL175C, strain NOP13, active compounds read low 1 | locus YNL197C, strain WHI3, active compounds read low 1 | locus YNL224C, strain SQS1, active compounds read low 0.988 | locus YNL322C, strain KRE1, active compounds read low 0.994 | locus YOR083W, strain WHI5 (second series), active compounds read low 0.981 | locus YPL241C, strain CIN2, active compounds read low 1.01
active: locus YAL040C, strain CLN3, active compounds read low 1.13 [resistant]
